The full list was thinned out, with hits kept by preference.
JMJD2E inh – blocks human JMJD2E demethylase activity; JMJD2E catalytic domain, FDH-coupled NADH fluorescence (FDH is formaldehyde dehydrogenase); Potency, µM (series often up to 57.1 µM), most hits filed as inhibitors; 1.6% of 230,000 active; AID 2147; active = well fitted inhibition curve with a large enough effect, not every such curve was filed as active; inconclusive = small, poorly fitted or top-dose-only effect, or another doubt; inactive = no such curve, though single readings can be large or run the other way; also: nearly all actives have a fitted effect of over 50% in size
GCN5L2 inh – blocks human GCN5L2 histone acetyltransferase; 0.21% of 390,000 active; Potency, µM (titrated, usually from 58.9 µM), actives largely listed as inhibitors; Q92830; GCN5L2 HAT assay, ThioGlo1 CoA-SH fluorescence; AID 504327
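GCN5L2 (20 nM) in 50mM HEPES pH 7.5, 0.1mM EDTA, 0.01% Tween-20 preincubated 15 min with compounds at room temperature. Reaction started with H3(1-25) 75uM, acetyl-CoA 70uM, ThioGlo1 50uM; CoA-thiol fluorescence (Ex340/Em540) read at 0 and 20 min.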
RECQ1 helicase – inhibitors of human RECQ1 DNA helicase; Potency, µM (top dose mostly 57.3 µM), most hits filed as inhibitors; 0.54% of 240,000 active; RECQ1 DNA unwinding, red fluorescence kinetic read; AID 2549; P46063; also: nearly all actives have a fitted effect of over 30% in size
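50 nM RECQ1T1 preincubated 15 min with compound in Tris pH 8.0 buffer with MgCl2, DTT, Tween-20 and 2.5 ug/ml poly(dI-dC); started with 200 nM TAMRA/BHQ-2 forked duplex and 2 mM ATP. Unwinding read as fluorescence (525/598 nm), two reads 2 h apart.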
APE1 inh-1 – inhibitors of human APE1 endonuclease; 0.35% of 350,000 active; Potency, µM (highest dose often 65.8 µM), hits mostly inhibitors; recombinant APE1, TAMRA/BHQ-2 abasic DNA cleavage fluorescence; also: nearly all actives have a fitted effect of over 55% in size
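Readout is kinetic fluorescence (ex 525, em 598 nm) from cleavage of 50 nM TAMRA/BHQ-2 THF abasic duplex by 0.75 nM APE1, compound added 15 min beforehand at RT.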
BLM helicase inh – inhibitors of human Bloom syndrome helicase BLM; recombinant BLM DNA unwinding, fluorescence dequenching; Potency, µM (titrated, usually from 56.1 µM), actives largely listed as inhibitors; 0.2% of 350,000 active; AID 2528; also: nearly all actives have a fitted effect of over 35% in size
TDP1 block – blocks human tyrosyl-DNA phosphodiesterase 1. Q9NUW8. recombinant TDP1, AlphaScreen DNA substrate cleavage. Potency, µM (titrated, usually from 130 µM), usual class: inhibitors. 0.28% of 350,000 active. AID 485290; also: nearly all actives have a fitted effect of over 40% in size
Target sequence (Q9NUW8 whole entry, looked up): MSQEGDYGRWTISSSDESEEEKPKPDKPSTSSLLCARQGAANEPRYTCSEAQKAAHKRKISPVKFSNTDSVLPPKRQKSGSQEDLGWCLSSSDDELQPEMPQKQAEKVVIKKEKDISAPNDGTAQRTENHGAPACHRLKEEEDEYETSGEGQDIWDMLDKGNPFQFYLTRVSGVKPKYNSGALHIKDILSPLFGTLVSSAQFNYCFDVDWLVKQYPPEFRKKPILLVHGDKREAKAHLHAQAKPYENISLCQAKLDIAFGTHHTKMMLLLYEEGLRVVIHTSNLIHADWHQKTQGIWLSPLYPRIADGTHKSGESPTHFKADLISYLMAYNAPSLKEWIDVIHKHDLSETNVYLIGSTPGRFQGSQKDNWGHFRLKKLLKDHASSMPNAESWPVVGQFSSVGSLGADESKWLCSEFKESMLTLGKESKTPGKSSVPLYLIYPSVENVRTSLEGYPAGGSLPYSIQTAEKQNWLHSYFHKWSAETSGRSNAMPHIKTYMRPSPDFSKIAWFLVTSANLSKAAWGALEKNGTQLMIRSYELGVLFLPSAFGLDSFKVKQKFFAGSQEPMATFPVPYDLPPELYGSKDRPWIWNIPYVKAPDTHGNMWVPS
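AlphaScreen read-out: signal falls as enzyme removes the 3' tyrosine-FITC from a 5'-biotinylated DNA oligo (15 nM, 5 min, RT). Enzyme was E. coli-made recombinant Tdp1 at 1 nM, exposed to compound for 15 min beforehand; beads 10 ug/ml, 10 min.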
APE1 dye cs – counter-screen for APE1 inhibitors: DNA dye displacement | AID 2564 | Potency, µM (top dose mostly 28.5 µM), most hits filed as inhibitors | 7% of 480 active | shares compounds with APE1 inh-1 | DNA fluorescent dye displacement counterscreen, fluorescence;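 also: loss of thiazole orange fluorescence as the dye is displaced from duplex DNA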
Endo IV inh – blocks E. coli endonuclease IV DNA cleavage; shares compounds with APE1 inh-1; E. coli Endo IV, fluorogenic AP-site DNA cleavage; Potency, µM (doses to about 27.1 µM), usual class: inhibitors; 4% of 560 active; AID 2565
APE1 inh-2 – APE1 (human) endonuclease inhibition, confirmation. Potency, µM (series often up to 57.1 µM), actives largely listed as inhibitors. purified APE1, fluorogenic abasic-site DNA cleavage. AID 2572. shares compounds with APE1 inh-1. 44% of 750 active; also: nearly all actives have a fitted effect of over 30% in size
APE1 FP – compounds that displace a DNA probe from human APE1; 7% of 480 active; Potency, µM (series often up to 28.5 µM), actives largely listed as inhibitors; APE1 binding to TAMRA-labelled double-stranded DNA, fluorescence polarization displacement; shares compounds with APE1 inh-1
Numbers stand for hits; 0 = inactive; ? = inconclusive; - = no result shown; ! = not active in a repeat; [ ] = dose if it differs, or a comment. Unless noted, calls follow the shape of the dose curve; as a rule, active = well fitted curve in the direction sought with a large enough effect; inconclusive = small, poorly fitted or top-dose-only effect, or another doubt; inactive = no such curve, though single readings can be large; an effect the other way counts as inactive or inconclusive.

SMILES	JMJD2E inh	GCN5L2 inh	RECQ1 helicase	APE1 inh-1	BLM helicase inh	TDP1 block	APE1 dye cs	Endo IV inh	APE1 inh-2	APE1 FP
CCOC(=O)NC1(NC(C)C)Oc2ccccc2O1	?	0[0.501 µM]	0	22.4µM	0	0	0	0	?	0
COc1ccc(NC(=O)c2cc3c(-c4ccc(OC)c(OC)c4)nn(C)c3s2)cc1OC	?	0	0	?	?	0	0	11.2µM	12.6µM	0
Cc1cc(O)c(C)c2sc(N)nc12	-	0	0	0	0	0	-	-	-	-
O=C(O)c1cccc(NC(=S)NC(NC(=O)c2cccc([N+](=O)[O-])c2)C(Cl)(Cl)Cl)c1 (stereo unspecified)	0	0	0	?	0	79.4µM	-	-	?	-
O=c1c(O)cc(C2Oc3cc(O)cc(O)c3CC2O)cc2c(C3Oc4cc(O)cc(O)c4CC3O)cc(O)c(O)c12 (stereo unspecified)	25.1µM	12.6µM	3.16µM	0.501µM	28.2µM	-	-	?	2.51µM	-
Cc1cc(C=O)c(C)n1-c1cccc(C(=O)O)c1	0	0	0	22.4µM	0	5.01µM	0	0	15.8µM	0
CCn1c(=O)cc(SCC(=O)NCc2ccc(F)cc2Cl)c2ccccc21	-	0	-	-	0	0	-	-	-	-
O=C(NCCCN1CCN(c2ccc(F)cc2)CC1)c1cnn(-c2ccc(F)cc2)c1-n1cccc1	-	0	-	-	0	0	-	-	-	-
COC(=O)c1ccc(=O)c2nc3/c(=C/O)c(O)cc(=O)c3[nH]c12	8.91µM	?	?	?	17.8µM	?	?	?	?	0
Cc1cc2c3c(cccc3n1)C(=O)c1ccccc1-2	0	-	0	?	0	0	?	0	?	2.51µM
Cc1cccc(OC(=O)Cn2c(C(F)(F)F)nc3ccccc32)c1	0	0	0	35.5µM	0	0	0	0	?	0
CC1(C)OC(=O)C(=Cc2ccc(-c3ccc(Cl)c(C(=O)O)c3)o2)C(=O)O1	?	?	0	22.4µM	0	50.1µM	0	0	?	0
C=CCSC1=N/C(=C\c2ccc(C(=O)O)cc2)C(=O)S1	?	0	0	0	0	28.2µM	-	-	?	-
O=c1cc(-c2ccccc2)oc2cc(O)c(O)c(O)c12	12.6µM	0	28.2µM	5.62µM	15.8µM!	0	1µM	0	0.631µM	0
O=C(O)c1ccccc1OC1=NS(=O)(=O)c2ccccc21	-	-	-	-	-	0	-	-	-	-
NC(=O)c1ccc(OCC(F)(F)C(F)(F)C(F)(F)C(F)(F)C(F)(F)C(F)F)cc1	0	?	0	0	0	0	-	-	-	-
C=C/C1=C/Cc2ccccc2C(C[N+](=O)[O-])C(C(=O)OC)(C(=O)OC)C1 (stereo unspecified)	-	-	0[11.5 µM]	0[12.4 µM]	0[12.4 µM]	0[21 µM]	-	-	-	-
CC(NC(=O)c1nn(C)c2c1CSc1ccccc1-2)c1ccccc1 (stereo unspecified)	-	0	-	-	0	0	-	-	-	-
O=C(NN=C1c2ccccc2-c2ccccc21)c1ccccc1	0	0	?	13µM	0	20µM	-	-	0	-
O=C(CSc1nnc(SCc2ccccc2)s1)N/N=C/C=C\c1ccco1	?	0	25µM	18µM	18µM	?	13µM	0	13µM	?
Cn1c(C(=O)NCc2cccs2)cc2c(=O)n(C)c3ccccc3c21	?	0	0	0	0	0	-	-	-	-
O=c1cc2c(=O)oc3cc(O)c(O)oc3c2c(O)c1O	3.98µM	0	4.47µM	0.355µM	0	?	?	0	0.126µM	0
COc1ccc(CNC(=O)Nc2cc(C)cc(C)c2)cc1	0	0	0	0	0	0	0	0	0	0
O=C(Nc1ccc2c(c1)OCCO2)c1cnn2c1NC(=C1CC1)C=C2C(F)F	-	-	-	0	-	-	-	-	-	-
CCOc1nc(C#N)nc(N2CCOCC2)n1	-	-	-	-	-	0	-	-	-	-
SMILES	JMJD2E inh	GCN5L2 inh	RECQ1 helicase	APE1 inh-1	BLM helicase inh	TDP1 block	APE1 dye cs	Endo IV inh	APE1 inh-2	APE1 FP
Oc1ccc(NCc2ccccc2F)c2cccnc12	-	-	-	-	-	0	-	-	-	-
C[C@@H]1O[C@@H](O[C@@H]2C(=O)c3c(O)cc(O)cc3O[C@H]2c2ccc(O)c(O)c2)[C@H](O)[C@H](O)[C@H]1O	-	0	-	0	-	0	-	-	-	-
COc1ccc(C2c3c(ncn(CCc4ccccc4)c3=N)Oc3ccc4ccccc4c32)cc1OC (stereo unspecified)	-	-	-	-	-	0	-	-	-	-
O=c1c(O)cccc2cc(O)c(O)c(O)c12	4µM	?	2.5µM	0.71µM	13µM	-	-	0	0.45µM	-
O=C1c2ccccc2C(=O)N1c1ncccc1O	-	-	-	-	-	0	-	-	-	-
CS(=O)(=O)N1Cc2ccccc2CC1C(=O)OCC(=O)NCc1ccccc1 (stereo unspecified)	-	0	-	?	-	-	-	-	-	-
CC1OC(OCC2OC(Oc3c(-c4ccc(O)cc4)oc4cc(O)cc(O)c4c3=O)C(O)C(O)C2O)C(O)C(O)C1O (stereo unspecified)	0	0	?	3.55µM	0	0	?	0	3.16µM	0
CCCN1CNc2c(c(=O)[nH]c(=S)n2CCc2ccccc2Cl)C1	-	-	-	-	-	0	-	-	-	-
O=c1c(-c2cccs2)nc2cnc(N3CCNCC3)nc2n1Cc1cccs1	-	?	0	?	?	-	-	-	-	-
COc1ccccc1/C=C/C(C)=O	?	0	0	0	0	0	-	-	-	-
O=c1cc(-c2ccc(O)cc2)oc2c(O)c(O)c(O)c(O)c12	12.6µM	0	12.6µM	4.47µM	10µM	-	0	0	0.501µM	0

Bioassay records as filed in PubChem BioAssay.
